Reference: PubChem BioAssay AID652054 (National Center for Advancing Translational Sciences (NCATS), 2013)
About 9,100 (2.5%) of roughly 360,000 compounds were called active. Not shown: some 4% with an inconclusive outcome. Cut-off read from the data, not from the text of the source: active = max response below about -50%; inconclusive = no clear call, values can overlap the other calls; inactive = above that. For the sample, actives were picked, then their nearest neighbours and some compounds at random.

Target: D(3) dopamine receptor (Homo sapiens) (UniProt P35462)
Sequence (P35462 whole entry, looked up): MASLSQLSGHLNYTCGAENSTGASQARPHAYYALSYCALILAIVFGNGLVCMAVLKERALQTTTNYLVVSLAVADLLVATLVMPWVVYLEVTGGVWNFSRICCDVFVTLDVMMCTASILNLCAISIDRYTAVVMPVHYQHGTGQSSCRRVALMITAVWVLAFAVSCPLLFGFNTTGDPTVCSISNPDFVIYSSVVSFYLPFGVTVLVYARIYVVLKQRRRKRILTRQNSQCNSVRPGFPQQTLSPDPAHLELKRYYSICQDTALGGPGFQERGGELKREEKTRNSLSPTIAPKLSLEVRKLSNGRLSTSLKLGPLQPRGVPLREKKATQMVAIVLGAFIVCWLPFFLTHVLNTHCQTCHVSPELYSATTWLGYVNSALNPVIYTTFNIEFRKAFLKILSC
Test: qHTS of D3 Dopamine Receptor Antagonist: qHTS
Details: D3R cells, DiscoveRx beta-arrestin luminescence, antagonist mode; active compounds read low
Method in brief: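 Cells plated overnight at 1500 cells/well, then exposed to library compounds with dopamine controls for 90 minutes at 37 degrees C. DiscoveRx reagent added for 30–60 minutes at room temperature; luminescence read, quantitative HTS format.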
% is set by controls: 0 for no effect and ±100 for the full control effect.

Max response, negative = inhibition, active:
COc1ccc(CN2CCC(c3nc4ccc(Cl)cc4[nH]3)CC2)cc1 -101%
COc1ccc(C(CNC(=O)COc2ccc([N+](=O)[O-])cc2)N2CCCCC2)cc1 (stereo unspecified) -74.5%
O=C(NCCNc1ccc([N+](=O)[O-])cc1)c1cccc2c(Br)cccc12 -58.2%
COc1ccc(OC)c(NC(=O)CCN2CCC(C)CC2)c1 -50.8%
Cc1cccc(CN2CCC(CNC(=O)Nc3ccc(F)c(Cl)c3)CC2)c1 -60.2%
Cc1cc2[nH]ncc2cc1NC(=S)NC(=O)c1ccccc1 -53.9%
CCN(CC)CCNc1ccc(Cl)cc1[N+](=O)[O-] -86.2%
COc1ccc2sc(-c3ccccc3OC)c(-c3ccc(OCCN4CCCC4)cc3)c2c1 -83.2%
CC1CCc2sc(C(=O)NCC(c3ccco3)N3CCCCC3)cc2C1 (stereo unspecified) -82.1%
CCOC(=O)CNC(=O)CSc1nnc(COc2ccc(Cl)cc2)n1CC -55.4%
CC(NCc1nc2ccccc2n1C)C12CC3CC(CC(C3)C1)C2 (stereo unspecified) -77.6%
COc1cnc(-c2ccccn2)nc1Oc1ccc(C(C)(C)C)cc1 -52.8%
Cc1cccc(-c2cnc(C(O)c3ccc4ccccc4c3)[nH]2)c1 (stereo unspecified) -81.3%
COC(=O)C(NC(=O)c1ccc(OC)cc1)(Nc1ncc(S(=O)(=O)c2ccc([N+](=O)[O-])cc2)s1)C(F)(F)F (stereo unspecified) -81.6%

Max response, negative = inhibition, inactive:
COc1ccc(F)c(-c2nc(CN3CCC(c4ccccc4)CC3)c(C)o2)c1 -19.4%
COc1ccc(Cn2nnc3c(=O)[nH]c(C4CCN(C(=O)c5ccccc5Cl)CC4)nc32)cc1 -22.4%
COCCNc1ncnc2c1ncn2[C@H]1CN(Cc2ccc(OC)cc2)C[C@@H](CO)O1 6.87%
O=C(N/N=C/c1ccc(Cl)cc1)c1nc2ccc([N+](=O)[O-])cc2c(=O)[nH]1 9.98%
CC(=O)c1cccc(-c2cnc3c(NC=O)cc(-c4ccc(N5CCN(C)CC5)cc4)cn23)c1 13.5%
CCOc1cc(/C=N/Nc2cc(C)nc3ccc(C)cc23)ccc1O 3.59%
O=C(c1ccc(N2CCCC2=O)cc1)N1CCN(c2ccc(C(F)(F)F)cc2[N+](=O)[O-])CC1 29.2%
CCc1nc2ccc(C(=O)NC3CCN(Cc4ccccc4)CC3)cn2c1N(C)CCN1CCOCC1 14%
CSc1ccc(CNC(=O)C2(C)CCCN2C)cc1 (stereo unspecified) 0%
Cc1cc(O)ccc1-c1cc(C(=O)NCc2cc(C(F)(F)F)cc(C(F)(F)F)c2)[nH]n1 -17.9%
C[C@H](NC(=O)CC[C@H]1O[C@@H](n2ccc(=O)[nH]c2=O)[C@H](O)[C@@H]1O)c1cccc2ccccc12 -12.4%
COc1ccc(C(=O)OCC(=O)Nc2cc(C)on2)cc1F 9.93%
CCN1C(=NCc2ccc(OC)cc2)N[C@@H](CCc2ccccc2)[C@H](C(=O)NCc2ccc(OC)cc2)[C@H]1C 4.01%
COc1cccc(-c2nc(CS(=O)(=O)CC(=O)NCCc3ccc(OC)c(OC)c3)c(C)o2)c1 1.08%
Cc1cccc(C)c1NC(=O)CCCSc1nnc(-c2ccco2)n1-c1ccccc1 -8.78%
COC(=O)c1ccc2nc(-c3ccc(C)cc3)c(Cc3ccc(OC)cc3C)n2c1 0.363%
O=C1c2ccccc2C(c2nc3ccccc3[nH]2)N1c1ccccc1 (stereo unspecified) 6.4%
C=CCc1cc(C)ccc1OCCCn1ccnc1 -3.51%
COc1cc(CNc2ncnc3c2ncn3[C@H]2CN(Cc3cccs3)C[C@@H](CO)O2)cc(OC)c1OC 13%
CS(=O)(=O)/C(C#N)=C/c1cccn1S(=O)(=O)c1ccc([N+](=O)[O-])cc1 -13.9%
CCOC(=O)c1ccc(-c2ccc(C(=O)Nc3cccnc3)o2)cc1 9.54%
CCOC1=C2CN(S(=O)(=O)c3ccc(C)cc3)[C@H](c3cccs3)C[C@H]2[C@H]2C(=O)N(c3ccccc3)C(=O)[C@H]2C1 -26.5%
COc1ccc(-c2cc(NC=O)c3ncc(-c4ccccc4)n3c2)cc1OC -15.4%
Cc1ccccc1S(=O)(=O)NC(=O)C1(C)CCN1C(=O)C1(c2ccccc2)CCCC1 (stereo unspecified) 15.6%
CCCNC(=O)c1cc(C2CCCCN2C(=O)OC)on1 (stereo unspecified) 0%
CCOc1cc(/C=N/NC(=O)c2c(C)nc3ccc(Cl)cn23)ccc1O -5.49%
COc1cccc(CNC(=O)CCC2CCCN(Cc3ccc(OC(F)F)cc3)C2)c1 (stereo unspecified) -23.3%
CCOc1ccc(CCNC(=O)COC(=O)c2ccc(C)c(S(=O)(=O)N3CCOCC3)c2)cc1OCC -5.11%
C[C@@H]1CN([C@@H](C)CO)C(=O)c2cc(NS(C)(=O)=O)ccc2O[C@@H](C)CCCCO[C@H]1CN(C)C(=O)Nc1ccc2c(c1)OCO2 -18.4%
S=C1Nc2cc(Cl)ccc2Sc2ccccc21 4.03%
Cc1ccc2[nH]c(=O)c(CN3CCCCC3)c(-c3ccccc3)c2c1 16.1%
CC(C)(O)C1=C[N+](=O)CC=C1 -16.9%
O=[N+]([O-])c1ccc(N(CCO)Cc2ccccc2)c([N+](=O)[O-])c1 5.91%
C=CCC[C@H](CCCCC)OC(=O)/C=C/[C@H](O)[C@@H](O)C[C@@H](O)CC=C -8.69%
N#Cc1ccc(C(C(=O)NCc2ccccc2)n2c(=O)c(-c3ccco3)nc3ccccc32)cc1 (stereo unspecified) -4.27%
O=C(CN1C(=O)NC2(CCc3ccccc32)C1=O)NC1CCCCC1 (stereo unspecified) -24.4%
CCc1nc2c(OCCC3CCCCC3)cccn2c1N(C)C(=O)c1ccco1 -17.4%
O=C(c1cccc(Cl)c1)N1CCN(Cc2ccccc2)CC1 7.13%
Cc1ccc(C(=O)N[C@H](C(=O)N2CCN(c3ncccn3)CC2)C(C)C)cc1 0%
c1ccc(C(c2ccccc2)N2CCN(Cc3nnnn3C3CCCCC3)CC2)cc1 -13.5%
CN[C@H]1C[C@H]2c3cc(Oc4ccccc4C)ccc3CCN2C(=O)[C@H]1[C@H](C)O 23.3%
CCCS(=O)(=O)NC(=O)C1(C)CCCN(C(=O)c2cccs2)C1 (stereo unspecified) -7.3%
COc1ccc(C(=O)N2CCC(C(=O)Nc3cccc(C)c3)CC2)cc1OC 9.36%
O=C(CCS(=O)(=O)c1cccc2nsnc12)N1CCN(c2ccccc2F)CC1 1.65%
COc1cc(Cn2c3ccc(NC(=O)CC(C)c4ccccc4)cc3c(=O)n2C)ccc1F (stereo unspecified) 0%
CCCS(=O)(=O)NC(=O)C1(C)CCCN(C(=O)c2cc(C)on2)C1 (stereo unspecified) 2.9%
CC(=O)Nc1cccc(-c2ccnc3c2CC(C)(C(=O)NCc2ccccc2)O3)c1 (stereo unspecified) 0%
